# Screening results: PubChem BioAssay, several laboratories
# EWS-Fli inh = EWS/Fli transcriptional activity inhibition. A673 NR0B1-luciferase reporter, viability-normalised. inhibition, % at 12.6 µM. actives 0.67% (n = 350,000). AID 651661;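 active means mean inhibition of at least 50% after viability correction, with every replicate also passing that limit; inconclusive means mean reaches 50% but only one of two replicates passes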;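 further: firefly luciferase signal divided by Alamar Blue viability fluorescence both relative to DMSO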
# TWEAK Fn14 block = TWEAK-Fn14 signaling inhibition; TWEAK-stimulated Fn14 reporter cells, luciferase luminescence, 8 h; inhibition, % at 10 µM; actives 2% (n = 360,000); in the data active means inhibition above about 50%
# LGR2 antag = blocks bursicon-induced cAMP signaling via Drosophila LGR2; HEK293 LGR2, CRE-luciferase, bursicon-stimulated, 4 h; inhibition, % at 9.99 µM; actives 0.35% (n = 380,000);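 active means drop in luminescence signal, shown as inhibition above about 50% in the replicate tests, limit read from the data, passing the limit was not always enough; inconclusive means probably only some replicates passing the limit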;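 further: agonist challenge used bursicon conditioned medium at about half maximal strength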
# EBV LMP1 NFkB = reduces LMP1-driven NF-kappaB luciferase signal. LMP1-induced NF-kappaB luciferase reporter cells, luminescence. inhibition, % at 12.5 µM. actives 0.69% (n = 350,000). AID 504558; in the data active means inhibition above about 41%; inconclusive means no clear call, values can overlap the other calls;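 further: 0% = neutral control wells and 100% = reference inhibitor control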
# TROY NFkB inh = TROY signaling inhibition. actives 0.98% (n = 360,000). inhibition, % at 10 µM. Q293 LMP1-TROYcd NF-kB luciferase reporter, 4 h;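 active means compounds whose plate-normalised and pattern-corrected inhibition of the luciferase reporter signal at the single screening dose is 50% or more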
# Starred values were filed as active, the others as inactive; ? = inconclusive; . = no result shown; ! = not active in a repeat. Rows were chosen to be rich in hits. Some 2.5% of all compounds tested hit in one or more screens of this group.
SMILES,EWS-Fli inh,TWEAK Fn14 block,LGR2 antag,EBV LMP1 NFkB,TROY NFkB inh
COc1cc(-c2c(-c3ccsc3)sc3ccccc23)cc(OC)c1OC,4.0,-13.0,6.4,-7.2,-10.5
O=C(/C=C/c1c[nH]c2ccccc12)c1ccccc1,.,30.1,-70.1,-33.9,-101.6
CN1C(=O)c2cc(NC(=O)Nc3cccc(Cl)c3)ccc2OC[C@H]2O[C@@H](CC(=O)O)CC[C@@H]21,1.6,.,11.7,.,.
Nc1ccc(C(=O)Nc2cccc3ncccc23)cc1,2.5,6.4,6.2,1.2,-7.5
CC1=NN(c2ccccc2)C(=O)/C1=C/C=C/c1ccccc1,.,95.2*,2.4,0.2,27.3
O=C(NCCN1CCCCC1)[C@@H]1[C@@H](CO)[C@@H]2Cn3c(cccc3=O)[C@H]1N2C(=O)C1CC1,7.7,.,8.4,.,.
C[C@H](CO)N1C[C@H](C)[C@H](CN(C)C(=O)Nc2ccc(C(F)(F)F)cc2)Oc2ccc(NC(=O)Nc3ccc(F)cc3)cc2CC1=O,1.5,.,14.2,.,.
CC1CCN(c2ccc(-c3cccc(NC(=O)C(F)(F)F)c3)nn2)CC1,.,100.9*,96.9*,80.1*,83.0*
CO[C@H]1CN(C)C(=O)c2cc(NC(=O)c3ccc4c(c3)OCO4)ccc2OC[C@H](C)NC[C@@H]1C,-6.5,.,-1.6,.,.
O=S(=O)(N[C@H]1CC[C@@H](CCn2cc(-c3cccnc3)nn2)O[C@H]1CO)c1ccc(F)cc1,-0.8,.,12.6,.,.
COc1cccc(-c2ccc(C3[C@H]4CNC[C@@H]3N4Cc3ccc(F)cc3)cc2)c1 (stereo not given in full),62.8*!,.,-14.0,.,.
Cc1ccccc1-c1ccc2c(c1)O[C@H](CN(C)C(=O)Nc1ccc(F)cc1)[C@@H](C)CN([C@H](C)CO)S2(=O)=O,29.2,.,20.6,.,.
CCC(=O)NC(=S)Nc1ccc(NC(=O)c2cccnc2)cc1,4.2,72.2*,-7.5,0.6,1.2
Cc1ccc([N+](=O)[O-])cc1S(=O)(=O)Nc1cccc(S(=O)(=O)Nc2ccccc2C(=O)O)c1,7.3,3.7,.,3.8,-7.5
O=C(c1ccco1)N1CCN(C(=O)N2c3ccccc3Sc3ccccc32)CC1,54.3*,32.5,9.9,5.3,22.3
O=C(N[C@H]1CC[C@H](CCNC(=O)C2CC2)O[C@H]1CO)c1ccccn1,-2.8,.,-10.1,.,.
O=c1cc(-c2ccc(O)c(O)c2)oc2ccc3ccccc3c12,61.8*,92.0*,-28.6,51.8*,78.1*
CCCNC(=O)N[C@H]1CC[C@@H](CCn2cc(C3CCCC3)nn2)O[C@H]1CO,-1.6,.,-17.6,.,.
CC(=O)Oc1c(C)cc(Cl)cc1C(=O)Nc1ccc([N+](=O)[O-])cc1Cl,-12.0,88.0*,-30.0,35.8,45.1
NS(=O)(=O)c1cccc(NC(=O)CNC(=O)CC23CC4CC(CC(C4)C2)C3)c1,-9.4,-1.2,5.8,6.1,52.3*
Cc1cc(C(=O)Nc2cccc3c2O[C@@H](CN(C)C(=O)Nc2ccc4c(c2)OCO4)[C@@H](C)CN([C@@H](C)CO)C3=O)n(C)n1,2.7,.,7.0,.,.
O=C(CSc1nnc(SCc2ccccc2)s1)N/N=C/c1c(Cl)cccc1Cl,.,3.1,-20.6,12.6,-33.9
CN(CC1CCCO1)S(=O)(=O)c1ccc(C(=O)Nc2nc3cc4c(cc3s2)OCO4)cc1 (stereo not given),18.6,52.6*,18.6,15.9,29.9
COc1ccc(C)cc1S(=O)(=O)N(CC(=O)Nc1cc([N+](=O)[O-])ccc1C)c1ccc(C)c(C)c1,1.4,10.2,-6.6,49.2*,0.6
CCOC(=O)CCSc1nc(C)c2cc(C)c(C)cc2n1,.,81.5*,.,2.6,.
SMILES,EWS-Fli inh,TWEAK Fn14 block,LGR2 antag,EBV LMP1 NFkB,TROY NFkB inh
O=C(Nc1nc2cc3c(cc2s1)OCCO3)c1cccs1,30.9,88.7*,76.4*,31.9,61.1*
O=C(COC(=O)c1ccc(Cl)cc1)NCC1CCCCC1,-8.2,-2.2,.,3.1,0.6
Cc1ccc(/C(N)=N/OC(=O)c2ccc(Cl)cc2Cl)cc1,-1.1,79.3*,26.9,-5.6,60.6*
CNC(=O)c1nnsc1S(=O)c1ccc(Cl)cc1 (stereo not given),-11.1,63.5*,102.4*,7.8,60.1*
CN1C(=O)[C@H](Cc2ccc([N+](=O)[O-])cc2)NC1=S,14.0,50.7*,36.0,16.9,27.9
CNC(=O)CN(Cc1ccccc1)S(=O)(=O)c1ccccc1,.,-12.9,.,8.0,-7.8
c1csc(-c2ccc3ccccc3n2)c1,.,-16.4,.,-25.8,-46.4
COc1ccccc1-c1cnc2c(c1)C(=O)N([C@H](C)CO)C[C@@H](C)[C@@H](CN(C)C(C)=O)O2,-7.6,.,-4.9,.,.
C[C@H]1CCCCO[C@@H](CN(C)CC2CCCCC2)[C@@H](C)CN([C@@H](C)CO)C(=O)c2cc(NC(=O)Nc3ccc(C(F)(F)F)cc3)ccc2O1,-7.0,.,.,.,.
COc1ccc(CN(C)C[C@H]2Oc3ccc(NS(=O)(=O)c4ccccc4)cc3CC(=O)N([C@@H](C)CO)C[C@H]2C)cc1,-4.3,.,-6.4,.,.
O=C(Nc1ccc2c(c1)OCCO2)c1ccc(Br)cc1,-13.8,19.5,-35.7,-27.5,-23.8
Cc1cc(O)c(-c2n[nH]c3c2C(c2cccc(O)c2)N(Cc2cccnc2)C3=O)cc1Cl (stereo not given),.,18.1,.,3.4,63.0*
CCc1ccn2cc(-c3ccc4c(c3)OCO4)nc2c1,83.1*,-4.3,97.3*,72.1*,65.6*
CCC(=O)N1C[C@H](C)[C@@H](OC)CN(C)C(=O)c2ccc(NC(=O)Nc3ccc(Cl)cc3)cc2OC[C@H]1C,1.9,.,3.9,.,.
Cc1ccccc1Oc1cc(-n2ncc(Cl)c(Cl)c2=O)ncn1,41.7,106.7*,101.4*,93.0*,90.4*
CCNC(=O)c1cc2c(c(-c3cccc(-c4ccncc4)c3)n1)[C@H](CCO)N(S(=O)(=O)CC)C2,54.9*,.,1.9,.,.
CC(C)(C)c1cc(C(=O)NNC(=O)Nc2cccc(Cl)c2)n(Cc2ccccc2)n1,13.7,22.6,.,53.0*,26.1
CO[C@@H]1CN(C)C(=O)c2cc(NC(=O)c3ccc(-c4ccccc4)cc3)ccc2OC[C@H](C)NC[C@H]1C,53.9*,.,0.2,.,.
C[C@H](CO)N1C[C@H](C)[C@H](CN(C)Cc2ccc(C(F)(F)F)cc2)OCCCC[C@H](C)Oc2ccc(NS(=O)(=O)c3ccc(F)cc3)cc2C1=O,73.3*,.,13.3,.,.
CC(C)CC(=O)NCCNC(=O)c1cc(OCC(F)(F)F)ccc1OCC(F)(F)F,.,75.6*,.,6.1,.
O=C(Cc1ccccc1)NC(Nc1ccccc1)C(Cl)(Cl)Cl (stereo not given),.,-6.0,.,-5.0,10.1
C=CCn1c(O)c(N=NC(=S)Nc2ccccc2F)c2ccccc21,34.3,-50.6,1.8,60.2*,-2.5
Cc1ccc(Cl)cc1N1CCN(C(=O)c2cc3c(=O)[nH]c4ccccc4c3n2C)CC1,.,-15.0,64.5*,33.4,-4.7
C=C1C(=O)C=C2CN(C(=O)c3ccccc3)[C@@](Cc3ccc(F)cc3)(C(=O)OC)[C@@H]12,.,104.8*,.,93.7*,80.9*
